VACV Venus inh – vaccinia inhibition (Venus reporter). Vaccinia virus Venus reporter expression, fluorescence. Potency, µM (doses to about 36.5 µM), for the others: at the top dose activity change, negative = inhibition, usual class: inhibitors. actives 0.46% (n = 330,000); calls by dose curve; tested in A549 cells; further: nearly all actives have a fitted effect of over 30% in size
AmpC detergent – inhibitors of E. coli AmpC beta-lactamase with detergent | actives 0.041% (n = 370,000) | AID 485294 | AmpC hydrolysis of nitrocefin, absorbance 480 nm, 0.01% Triton | Potency, µM (titrated, usually from 114 µM), inactives show at the top dose activity change, negative = inhibition, most hits filed as inhibitors | P00811;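 further: 0% = no-compound wells and -100% = no-enzyme wells; nearly all actives have a fitted effect of over 25% in size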
Target sequence (P00811 whole entry, looked up): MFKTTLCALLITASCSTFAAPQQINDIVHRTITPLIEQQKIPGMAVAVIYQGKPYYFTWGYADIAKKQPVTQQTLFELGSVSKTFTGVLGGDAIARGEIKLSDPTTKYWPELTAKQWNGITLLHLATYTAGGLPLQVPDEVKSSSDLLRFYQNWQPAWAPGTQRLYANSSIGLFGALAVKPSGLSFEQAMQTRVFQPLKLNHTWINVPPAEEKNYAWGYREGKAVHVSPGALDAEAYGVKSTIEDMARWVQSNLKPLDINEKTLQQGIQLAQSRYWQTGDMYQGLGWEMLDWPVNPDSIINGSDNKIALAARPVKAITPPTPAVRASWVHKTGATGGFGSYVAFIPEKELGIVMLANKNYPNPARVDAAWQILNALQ
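AmpC (5.3 nM in the dispensed reagent) in 20 mM phosphate pH 7.0 with 0.01% (detergent screen) or 0.0001% Triton X-100 was preincubated with compounds for 15 min at room temperature. Nitrocefin was then added from an 800 uM solution, and hydrolysis was followed at 480 nm.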
AmpC no deterg – AmpC beta-lactamase inhibition without detergent | P00811 | AmpC nitrocefin hydrolysis, absorbance 480 nm, 0.0001% Triton | Potency, µM (series often up to 57.1 µM), inactives show at the highest dose activity change, negative = inhibition, usual class: inhibitors | actives 0.52% (n = 330,000);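 further: plate controls were no compound for no effect and no enzyme for full effect; nearly all actives have a fitted effect of over 20% in size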
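AmpC (5.3 nM in the dispensed reagent) in 20 mM phosphate pH 7.0 with 0.01% (detergent screen) or 0.0001% Triton X-100 was preincubated with compounds for 15 min at room temperature. Nitrocefin was then added from an 800 uM solution, and hydrolysis was followed at 480 nm.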
Vaccinia mCherry – inhibitors of vaccinia virus infection (mCherry reporter signal) | Vaccinia virus mCherry reporter infection, fluorescence | Potency, µM (doses to about 36.5 µM), for inactives: at the top dose activity change, negative = inhibition, actives largely listed as inhibitors | actives 0.63% (n = 310,000); calls by dose curve; tested in A549 cells; further: nearly all actives have a fitted effect of over 35% in size
* hit, by the source's call; i = inactive; ? = inconclusive; · = no result given. Most compounds without a hit are left out; they make up all but 1.1% or so of the library. Unless noted, the call rests on the fitted dose curve; in most records, active means well fitted curve in the direction sought with a large enough effect; inconclusive means small, poorly fitted or top-dose-only effect, or another doubt; inactive means no such curve, though single readings can be large; an effect the other way counts as inactive or inconclusive. Unless noted, on the % scale 0 is the no-effect control and ±100 the full control effect; potency means the concentration at half of the fitted maximal effect.

SMILES	VACV Venus inh	AmpC detergent	AmpC no deterg	Vaccinia mCherry
Cc1cc(I)ccc1Nc1nc(NCCN2CCOCC2)nc(N2CCOCC2)n1	-17%	·	·	-7%
CC(=NNC(=S)Nc1cccc(Cl)c1)c1ccccn1	?	·	·	2.8µM*
O=C1Cc2c([nH]c3ccc([N+](=O)[O-])cc23)-c2ccccc2N1	?	·	·	1.3µM*
O=C(/C=C/c1ccccc1)/C=C/c1ccccc1	10µM*	0%	-41%	?
CCC1CN(Cc2cn[nH]c2-c2ccc(F)cc2)Cc2cc(OC)ccc2O1 (stereo unspecified)	-16%	·	·	-13%
CC(=O)Oc1ccc(-c2ccc(C(=O)Nc3cccc(S(=O)(=O)N4CCOCC4)c3)cc2)cc1	?	0%	24%	16µM*
CCc1nnc(N/N=C/c2cccs2)n1N	?	-7%	-30%	22µM*
O=C([C@@H]1C[C@@H](Sc2nc3ccccc3[nH]2)CN1Cc1ccc(C(F)(F)F)cc1)N1CCN(c2ccccc2F)CC1	0%	·	·	-5%
O=C(C[C@@H]1C/C=C/CC[C@H](Cc2ccc(F)cc2)C(=O)OC[C@@H](Cc2ccccc2)NC1=O)N[C@H](CO)Cc1ccccc1	14µM*	·	56%	10µM*
CCc1ccc(NC(=O)c2cc3sc(Cl)cc3n2C)cc1	-17%	56µM*	·	-10%
Cc1c(C(=O)NCC(C)(C)N2CCOCC2)cnn1-c1nccc(-c2cccs2)n1	-9%	·	·	-12%
NS(=O)(=O)c1ccc(NC(=O)N2c3ccccc3Sc3ccccc32)cc1	-23%	-11%	35µM*	-28%
COC(=O)c1cc(CNC(=O)c2ccccc2)cc(NC(=O)c2ccccc2OC)c1	-4%	·	·	-14%
Cc1cc(C)c(NC(=O)CSc2nc3c(c(=O)n2C)SC(C)C3)c(C)c1 (stereo unspecified)	-10%	-19%	3.2µM*	10%
CCN1C(=O)/C(=C/c2ccc(N3CCCC3)cc2)NC1=S	36%	-5%	28µM*	-14%
COc1cc(C(=O)NC(=S)Nc2ccccc2N2CCOCC2)cc(OC)c1OC	·	-3%	16µM*	·
CCN1CCN(C(=O)c2cnn(-c3ncc4c(n3)-c3ccccc3CCC4)c2COC)CC1	-19%	·	·	-1%
NS(=O)(=O)c1ccc(N2N=C(c3ccc(Br)cc3)CC2c2ccc(F)cc2)cc1 (stereo unspecified)	11µM*	0%	5.6µM*	16µM*
O=C(NC1CC1)[C@@H]1C[C@H](Sc2nc3ccccc3[nH]2)CN1CC1CCCCC1	-12%	·	·	-18%
CCC1CN(CCNC(=O)c2cccc(C(=O)OC)c2)Cc2cc(OC)ccc2O1 (stereo unspecified)	-3%	·	·	-14%
COc1cccc(CN2C(=O)NC(C)(C3CCN(Cc4cnn(C)c4C)CC3)C2=O)c1OC (stereo unspecified)	-10%	·	·	i
CC(C)CN(C(=O)COC(=O)c1cncc(Br)c1)c1c(N)n(Cc2ccccc2)c(=O)[nH]c1=O	-7%	-3%	22%	-11%
COC(=O)c1cc(CNC(=O)c2cccc(C)c2)cc(NC(=O)c2ccncc2)c1	2%	·	·	-8%
O=C(CSc1n[nH]c(-c2ccncc2)n1)c1cccc([N+](=O)[O-])c1	-11%	1%	-35%	-14%
CN(C)c1ccc(/C=C/c2ccnc3c(Cl)cccc23)cc1	27%	·	·	-5%
SMILES	VACV Venus inh	AmpC detergent	AmpC no deterg	Vaccinia mCherry
CC1CN(CCC(=O)NC(c2cccnc2)C(F)(F)F)Cc2cc(Cl)ccc2O1 (stereo unspecified)	-10%	·	·	-10%
CC1(C)CC(=O)C2=C(C1)Oc1nc3ccccc3cc1C2C(C#N)C#N (stereo unspecified)	11µM*	?	1%	?
O=C(CSc1n[nH]c(-c2ccncc2)n1)c1ccccc1	-6%	3%	0.4µM*	-3%
C[C@H](N)C(=O)OCc1ccc([N+](=O)[O-])cc1	·	-20%	-7%	·
CCc1[nH]c(=S)c(C#N)c(-c2ccccc2)c1C(=O)OC	-16%	-4%	16µM*	0%
COCCOC(=O)c1[nH]c2c(c1C)C(=O)C(C(=O)OC)C(C)C2 (stereo unspecified)	·	-7%	-10%	·
Cc1nc2cc(NC(=O)[C@@H]3C[C@@H](Sc4ccccn4)CN3Cc3cccc(F)c3)ccc2s1	8%	·	·	-5%
COc1ccc(CN2CCc3nnc(CCc4ccccc4)n3CC2)c(OC)c1C	-2%	·	·	-6%
CCCCn1c(/C=N/Nc2nc3ccccc3[nH]2)nc2ccccc21	11µM*	2%	-41%	?
Cc1ccc(C)c(NC(=O)CSc2nc3nc(-c4cccs4)cc(C(F)(F)F)c3c(=O)[nH]2)c1	-16%	-1%	3.5µM*	-24%
N#C/C(=C/c1ccc(-c2ccc(S(N)(=O)=O)cc2)o1)C(=O)Nc1ccccc1	-26%	-10%	16µM*	-12%
Cc1nc2ccccc2nc1CN1CCOc2ccc(C(C)(O)COc3ccccc3)cc2C1 (stereo unspecified)	-18%	·	·	-23%
C=CCn1nc([N+](=O)[O-])nc1Sc1cccc2cccnc12	8.9µM*	-12%	-10%	7.9µM*
O=C(NCCc1nnc2n1CCN(Cc1ccc3c(c1)CCO3)CC2)c1ccco1	-9%	·	·	-8%
O=C(Nc1cccc(N2CCC(NCc3cnn(-c4ccccc4)n3)CC2)c1)c1cccnc1	-8%	·	·	-12%
COc1ccc(OC)c(/C=c2\sc3nc(-c4cccs4)nn3c2=O)c1	-2%	1%	?	-8%
CC(=O)c1c(C)[nH]c(C(=O)NNC(=O)c2ccc(C)cc2)c1C	·	·	-20%	·
COc1ccc(Br)cc1/C=N/N1C(=O)CSC1=S	17%	?	28µM*	i
Cc1ccc2c(c1)CC1(CN2C)C(=O)OC(C)(C)OC1=O	10µM*	0%	-19%	7.1µM*
O=C(NCC1CCC2(CCN(Cc3c[nH]c4ccccc34)CC2)O1)C1CCOCC1 (stereo unspecified)	-2%	·	·	2%
Cn1nc(-c2ccc(Cl)cc2)nc2c(=O)n(C)c(=O)nc1-2	2µM*	?	-21%	2µM*
Cc1ccc(Nc2cc(C)nn2-c2nc(C)cc(=O)[nH]2)cc1	?	?	6%	2.2µM*
CCOC(=O)c1ccc(NC(=O)c2ccccc2)cc1	-7%	?	10µM*	i
Cc1ccc(C(=O)N(Cc2cc3cccc(C)c3nc2N2CCC(O)CC2)C2CC2)cc1	-23%	·	·	-23%
COc1cc(/C=C2\CCC/C(=C\c3ccc(O)c(OC)c3)C2=O)ccc1O	?	?	-11%	6.3µM*

Compound activity (PubChem)
